The list is not random: actives were taken first. Their share in the collection is about 3.1%.
PriA SSB inh – inhibitors of Klebsiella pneumoniae PriA binding to SSB C-terminal tail; AlphaScreen SSBct-PriA binding, biotinylated peptide; inhibition, % at 33 µM; actives 0.6% (n = 430,000); in the data active means inhibition mostly above about 37%, no sharp cut-off; inactive means mostly below about 20%;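 further: plate controls were negative control peptide for no effect and reference peptide for full effect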
Autofluor counter – counter-screen for toxin protease inhibitors: compound fluorescence | compound autofluorescence counterscreen, microsphere flow cytometry; active compounds read high | fluorescence intensity (concentration not given with the values) | actives 3.1% (n = 360,000) | AID 624483; in the data active means fluorescence intensity above about 16000; inconclusive means no clear call, values can overlap the other calls
Anthrax LF inh2 – blocks Bacillus anthracis lethal factor protease; P15917; actives 0.12% (n = 360,000); multiplex microsphere protease cleavage assay, LF; inhibition, % at 10 µM; further: plate controls were buffer without enzyme for full effect and enzyme alone for no effect
Target sequence (P15917 whole entry, looked up): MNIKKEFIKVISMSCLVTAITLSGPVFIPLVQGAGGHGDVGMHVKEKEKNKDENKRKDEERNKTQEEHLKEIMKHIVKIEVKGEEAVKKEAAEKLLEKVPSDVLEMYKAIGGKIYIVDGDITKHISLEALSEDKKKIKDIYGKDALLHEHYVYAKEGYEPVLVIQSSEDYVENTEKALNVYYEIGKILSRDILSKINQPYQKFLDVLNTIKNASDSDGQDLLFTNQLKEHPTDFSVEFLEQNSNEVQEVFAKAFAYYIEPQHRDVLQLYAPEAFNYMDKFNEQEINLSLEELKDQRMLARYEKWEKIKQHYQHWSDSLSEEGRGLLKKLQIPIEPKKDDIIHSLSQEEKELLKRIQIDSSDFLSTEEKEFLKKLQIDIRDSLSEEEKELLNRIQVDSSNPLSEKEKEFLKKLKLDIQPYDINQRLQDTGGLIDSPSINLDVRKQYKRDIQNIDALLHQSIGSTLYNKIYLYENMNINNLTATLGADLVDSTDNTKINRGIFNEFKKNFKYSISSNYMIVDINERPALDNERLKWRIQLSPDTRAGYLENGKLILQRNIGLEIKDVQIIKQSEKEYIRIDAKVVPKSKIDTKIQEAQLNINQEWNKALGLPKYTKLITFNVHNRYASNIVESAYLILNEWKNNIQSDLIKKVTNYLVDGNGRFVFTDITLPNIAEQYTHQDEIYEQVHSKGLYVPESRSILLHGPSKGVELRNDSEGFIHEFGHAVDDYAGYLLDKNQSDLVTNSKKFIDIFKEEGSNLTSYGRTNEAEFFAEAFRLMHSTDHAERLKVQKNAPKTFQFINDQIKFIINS
BoNT A protease – inhibitors of Botulinum neurotoxin A light chain protease; multiplex microsphere protease substrate cleavage, flow cytometry; inhibition, % at 10 µM; actives 0.17% (n = 360,000); AID 588499; further: plate controls were buffer without enzyme for full effect and enzyme alone for no effect
BoNT F protease – blocks Botulinum neurotoxin F light chain protease. Multiplex microsphere protease cleavage assay, flow cytometry. inhibition, % at 10 µM. actives 0.22% (n = 360,000); in the data active means inhibition above about 35%, passing the limit was not always enough; inconclusive means no clear call, values can overlap the other calls; further: plate controls were buffer without enzyme for full effect and enzyme alone for no effect
Numbers without * were called inactive; ? = inconclusive; / = no result shown; ! = repeats disagree. Unless noted, no stated cut-off is given here; in the data, active means inhibition above about 30%; inconclusive means no clear call, values can overlap the other calls; inactive means below that.

SMILES	PriA SSB inh	Autofluor counter	Anthrax LF inh2	BoNT A protease	BoNT F protease
Fc1cccc(Cl)c1CNc1ccc(N2CCCC2)cc1	100	2305	-9	-1	-35
CCOc1ccc(NC=CC(=O)c2ccc(OC)cc2)c([N+](=O)[O-])c1	-7	/	/	/	/
O=C(Cc1ccc(F)cc1)Nc1cnc(-n2cccn2)nc1	1	/	/	/	/
O=CC1=C2C=CC=C3SC(C=O)=C(N=C1)N32	-18	/	/	/	/
COc1cc(CNn2nnnc2N)ccc1OCC(=O)NC(C)(C)C	-8	23140*	-1	1	-1
CN1OC[C@@H]2CN(Cc3ccccc3)[C@H](c3ccc(N4CCCCC4)cc3)C[C@@H]21	/	12789	-22	-7	-6
CCCNC(=O)c1c[nH]c2ccc(S(=O)(=O)N(C)c3ccc(OCC)cc3)cc2c1=O	-22	/	/	/	/
S=c1[nH]nc(-c2ccccn2)n1/N=C/c1cccs1	/	9215	-3	-1	0
CCc1ccc2oc(-c3ccc(OC)cc3)cc(=Nc3cccc(C(=O)O)c3)c2c1	-6	2456	0	0	-5
CCCCOC(=O)c1cccc(NC(=O)CCC(=O)O)c1	-16	20646*	1	?	-1
Cc1cc(C)cc(C(=O)N2CCN(Cc3ccc4c(c3)OCO4)CC2)c1	-8	/	/	/	/
COc1cc(NC(=O)NCC(c2ccsc2)N2CCCC2)cc(OC)c1OC (stereo not given)	2	/	/	/	/
O=C(NCC1CCN(S(=O)(=O)C2CC2)CC1)c1ccccc1S(=O)(=O)C(F)F	0	/	/	/	/
Cc1ccc2nc3c(nc2c1)-c1ccccc1C3=O	-13	23481*	1	0	0
Cc1cc(C)c2c(n1)sc1c(=O)n(CC(=O)Nc3ccc(C)c(Cl)c3)cnc12	-12	/	/	/	/
O=C(COc1ccc(Cl)cc1Cl)NCC1CCN(C2CCCC2)CC1	-2	/	/	/	/
O=C(Nc1ccc(CN2CCN(c3ccccn3)CC2)cc1)Nc1ccc2c(c1)OCO2	50*	/	/	/	/
Cc1nn(CC(N)=O)c(=O)c2ccccc12	-16	2840	-4	0	-5
O=C(CN1C(=O)COc2ccccc21)Nc1nc(-c2ccccn2)cs1	39	/	/	/	/
COc1cccc(-c2nnn(CCC(=O)O)n2)c1	-12	19600*	1	?	3
CNC(=S)NCc1ccc2c(c1)cc(C)n2C	43	/	/	/	/
CSc1nnc(-c2nnc(SC)n2-c2ccccc2)n1-c1ccccc1	-4	16237*	-1	0	0
Cc1ccc2c(c1)N(CCC(=O)NCC1COc3ccccc3O1)C(=O)CO2 (stereo not given)	1	21396*	-6	1	3
O=C(OCc1ccccc1)c1cccc(-c2nnc(-c3ccccc3)o2)c1	-2	23216*	-1	?	-3
CCCCn1c(-c2ccco2)n[nH]c1=S	1	2010	1	0	5
SMILES	PriA SSB inh	Autofluor counter	Anthrax LF inh2	BoNT A protease	BoNT F protease
CCOC(=O)N1CCN(S(=O)(=O)c2ccc(C)c(C)c2)CC1	-3	23015*	1	?	3
O=C(CSc1nnc2ccc(-c3ccccn3)nn12)NC1CCCCC1	16	/	/	/	/
CC(C)C(NC=C1C(=O)OC(C)(C)OC1=O)C(=O)O (stereo not given)	-5	16608*	-2	?	-5
COc1ccc(CCN2C(=O)CCC2(C)C(=O)NC2CCCC2)cc1OC (stereo not given)	-4	4572	1	-1	-10
O=C(O)c1ccc(NS(=O)(=O)/C=C/c2ccccc2)cc1O	-14	21416*	1	5	4
CC1=CCC(C(=O)O)(C(=O)N/N=C/c2cccs2)C(c2ccc(Cl)cc2)C1 (stereo not given)	/	19841*	-2	2	0
O=C(CSc1nnc(-c2ccco2)n1-n1cccc1)Nc1cc(C(F)(F)F)ccc1Cl	-9	/	/	/	/
COc1ccc(Cl)cc1NC(=O)CCCn1nc(-c2cccs2)ccc1=O	-2	/	/	/	/
COCCN(C(=O)COC(=O)c1nc(Cl)ccc1Cl)c1c(N)n(Cc2ccccc2)c(=O)[nH]c1=O	-6	4829	-2	3	46*
CSCCC(NC(=O)c1cncc(Br)c1)C(=O)O (stereo not given)	-4	20225*	-6	8	7
Cc1cc(NC(=O)C2CC(=O)OC2c2ccccc2)no1 (stereo not given)	3	23968*	0	-1	-5
CC1=NC(=O)C(N=Nc2cccc(O)c2)N1c1ccccc1 (stereo not given)	50	16879*	-9	-4	-6
O=C(NCc1ccc(F)cc1)C1CCCN(C(=O)Nc2ccccc2)C1 (stereo not given)	-3	19569*	-4	?	-1
CCOC(=O)C1=C(O)CCn2c1nc1ccccc12	2	19422*	-7	9	11
COc1ccc(-c2cnn3c(N)c(S(=O)(=O)C(C)(C)C)cnc23)cc1	-9	21645*	-10	?	0
COc1ccc(-c2nnc3ccc(SCC(=O)NCc4ccco4)nn23)cc1	-14	8467	3	0	7
Cc1ccc(C=c2sc3nnc(-c4ccccc4Cl)n3c2=O)o1	-17	/	/	/	/
COc1ccc(S(=O)(=O)N2CCN(c3ccc(-n4ccnc4)nn3)CC2)cc1F	-9	/	/	/	/
COc1ccccc1N1CCN(C(c2cc3ccc(C)cc3[nH]c2=O)c2nnnn2C2CCCC2)CC1 (stereo not given)	-6	14791	-8	4	5
CCC(NC(=O)OC(C)(C)C)C(=O)Oc1cc(C)cc2oc(=O)c3c(c12)CCC3 (stereo not given)	-12	20994*	0	-1	-2
CC(C)c1nnc(SCc2ccc(CSc3nnc(C(C)C)n3N)cc2)n1N	-10	4475	-1	0	9
COc1ccc(-c2nnc(SCCC(=O)O)n2-c2ccccc2)cc1OC	-25	25005*	-2	-5	-8
Cc1sc(NC(=O)c2ccc3c(c2)OCCO3)c(-c2nc3ccccc3s2)c1C	-16	/	/	/	/
O=C(CN1CCOCC1)NCc1ccccc1	1	7755	-4	0	2
COC(=O)Cn1c(=NC(=O)c2cc(-c3cccs3)nc3ccccc23)sc2cc(S(N)(=O)=O)ccc21	-13	2153	9	38*	0
SMILES	PriA SSB inh	Autofluor counter	Anthrax LF inh2	BoNT A protease	BoNT F protease
Cc1c2cnn(CC(=O)NCCCN3CCCCC3C)c(=O)c2c(C)n1Cc1ccccc1 (stereo not given)	11	18388*	-24	1	-18
COc1cc(/C=C2/C(=N)N3C=CSC3=NC2=O)ccc1OCCCOc1c(C)cccc1C	12	7192	-1	2	-15
COc1ccc(C(C)=O)cc1COC(=O)c1cccc(N(C)C)c1	3	3334	-4	0	39*
CCCCC[n+]1ccn(C2=C([O-])c3ccccc3C(=O)C2=NS(=O)(=O)c2ccc(Br)cc2)c1	7	/	/	/	/
COC(=O)/C=C1\NCCSC1=O	/	17208*	-3	-2	-2
Cc1ccc(S(=O)(=O)CNC(=S)c2cccc(Cl)c2)cc1	-11	2536	-2	0	-3
CC(NC(=O)c1ccc(F)cc1)c1nc2ccccc2n1Cc1ccccc1F (stereo not given)	-7	26278*	0	-7	-10
COCCNc1cc(C)nc2c3c(C)cc(C)nc3nn12	-14	23058*	-1	-1	0
Cc1ccc(S(=O)(=O)NCc2ccccc2)s1	-21	3619	1	2	9
COc1ccc(N2C(=O)NC(NC(=O)c3cccnc3)(C(F)(F)F)C2=O)cc1 (stereo not given)	-12	4652	-3	-1	-3
